This excerpt belongs to a sample that is enriched for the strongest signals.
Key:
Assay in all cases: glycan array binding signal (z-score within array); higher = stronger binding
Conditions in all cases: glycan notation: IUPAC condensed, linker removed
[1] = target: Fuc(a1-2)Gal(b1-3)GlcNAc
How it was run: (§1)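 Columns mapping to the same glycan were averaged after glycan names were converted to IUPAC-condensed notation. The data come from 3228 arrays in the Consortium for Functional Glycomics database, limited to those with an available protein sequence. Binding is reported as a within-array Z-score averaged across arrays of one protein sequence and across linkers.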

[2] = target: Fuc(a1-2)Gal(b1-4)[Fuc(a1-3)]GlcNAc(b1-3)Gal(b1-4)[Fuc(a1-3)]GlcNAc
How it was run: as §1

[3] = target: Fuc(a1-3)[Gal(b1-4)]GlcNAc(b1-3)Gal(b1-3)[Fuc(a1-4)]GlcNAc
How it was run: as §1

[4] = target: Fuc(a1-3)[Gal3S(b1-4)]Glc6S
How it was run: as §1

[5] = target: Gal(b1-3)GalNAc
How it was run: as §1

[6] = target: Gal(b1-4)GlcNAc(b1-2)Man(a1-3)[Gal(b1-4)GlcNAc(b1-2)Man(a1-6)]Man(b1-4)GlcNAc(b1-4)GlcNAc
How it was run: as §1

[7] = target: Gal(b1-4)GlcNAc(b1-3)Gal(b1-4)[Fuc(a1-3)]GlcNAc(b1-3)Gal(b1-4)[Fuc(a1-3)]GlcNAc
How it was run: as §1

[8] = target: Gal(b1-4)GlcNAc(b1-3)[GlcNAc(b1-6)]Gal(b1-4)GlcNAc
How it was run: as §1

[9] = target: Gal(b1-4)GlcNAc(b1-6)[Gal(b1-3)]GalNAc
How it was run: as §1

[10] = target: Gal3S(b1-4)[Fuc(a1-3)]Glc
How it was run: as §1

[11] = target: Gal4S6S(b1-4)GlcNAc
How it was run: as §1

[12] = target: Glc(a1-6)Glc(a1-6)Glc
How it was run: as §1

[13] = target: GlcA(b1-6)Gal
How it was run: as §1

[14] = target: Man(a1-2)Man(a1-3)[Man(a1-2)Man(a1-6)]Man(a1-6)[Man(a1-2)Man(a1-2)Man(a1-3)]Man
How it was run: as §1

[15] = target: Man(a1-2)Man(a1-6)[Man(a1-3)]Man(a1-6)[Man(a1-2)Man(a1-2)Man(a1-3)]Man(b1-4)GlcNAc(b1-4)GlcNAc
How it was run: as §1

[16] = target: Man(a1-3)[Man(a1-6)]Man
How it was run: as §1

[17] = target: Neu5Ac(a2-3)Gal(b1-3)GalNAc(b1-4)[Neu5Ac(a2-3)]Gal(b1-4)Glc
How it was run: as §1

[18] = target: Neu5Ac(a2-3)Gal(b1-4)GlcNAc(b1-3)Gal(b1-3)GlcNAc
How it was run: as §1

[19] = target: Neu5Ac(a2-3)Gal(b1-4)[Fuc(a1-3)]GlcNAc(b1-3)Gal
How it was run: as §1

[20] = target: Neu5Ac(a2-3)[GalNAc(b1-4)]Gal(b1-4)Glc
How it was run: as §1

[21] = target: Neu5Ac(a2-6)Gal(b1-4)GlcNAc(b1-2)Man(a1-3)[GlcNAc(b1-2)Man(a1-6)]Man(b1-4)GlcNAc(b1-4)GlcNAc
How it was run: as §1

[22] = target: Neu5Ac(a2-6)GalNAc(b1-4)GlcNAc
How it was run: as §1

B1: RfpB (Mycobacterium tuberculosum), O05594 (protein)
chain: MAAGLVTASMSLSTAVAHAGPSPNWDAVAQCESGGNWAANTGNGKYGGLQFKPATWAAFGGVGNPAAASREQQIAVANRVLAEQGLDAWPTCGAASGLPIALWSKPAQGIKHAGPSPNWDAVAQCESGGNWAANTGNGKYGGLQFKPATWAAFGGVGNPAAASREQQIAVANRVLAEQGLDAWPTCGA
[1]
  glycan array binding signal (z-score): 0.352
[2]
  glycan array binding signal (z-score): -0.487
[3]
  glycan array binding signal (z-score): -0.065
[4]
  glycan array binding signal (z-score): 2.53
[5]
  glycan array binding signal (z-score): -0.202
[6]
  glycan array binding signal (z-score): -0.1
[7]
  glycan array binding signal (z-score): 9.72
[8]
  glycan array binding signal (z-score): 2.74
[9]
  glycan array binding signal (z-score): -0.262
[10]
  glycan array binding signal (z-score): -0.568
[11]
  glycan array binding signal (z-score): 0.03
[12]
  glycan array binding signal (z-score): -0.239
[13]
  glycan array binding signal (z-score): -0.284
[14]
  glycan array binding signal (z-score): -0.097
[15]
  glycan array binding signal (z-score): -0.426
[16]
  glycan array binding signal (z-score): 9.95
[17]
  glycan array binding signal (z-score): 4.02
[18]
  glycan array binding signal (z-score): -0.23
[19]
  glycan array binding signal (z-score): -0.07
[20]
  glycan array binding signal (z-score): -0.524
[21]
  glycan array binding signal (z-score): -0.499
[22]
  glycan array binding signal (z-score): -0.639

— the supplement of paper PMC8728848
